Compound activity from PubChem.
Pol iota inh = qHTS for Inhibitors of Polymerase Iota | DNA polymerase iota (Homo sapiens), Q9UNA4 | Pol iota fluorescent replication assay, 10 min | Potency, µM (doses to about 115 µM), inactives show at the highest dose activity, negative = inhibition, hits mostly inhibitors | 390,000 tested, 1% active | AID 588590, 2011; further: potency means the concentration at half of the fitted maximal effect
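Pol iota at 10 nM preincubated 15 min with compounds at room temperature; reaction started with fluorescent substrate, 50 nM final. Fluorescence read kinetically at 0 and 10 min; buffer-only wells as negative control.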
PI5P4K alpha inh = qHTS for Inhibitors of phosphatidylinositol 5-phosphate 4-kinase (PI5P4K); PI5P4Kalpha enzyme, ADP-Glo luminescence, 60 min; stronger effect = lower value; max response, %; 330,000 tested, 1.2% active; AID 652105, 2013; active means max response of -50% or lower; inconclusive means between -30% and -50%; inactive means -30% or higher; further: value at the top dose of about 77 µM; on the % scale 0 is the no-effect control and ±100 the full control effect
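ADP-Glo luminescence end-point read after a 60 min room-temperature kinase reaction of PI5P4Kalpha plus substrate, initiated with ATP at 5 microM final. Buffer: 0.038 M HEPES pH 7.4, EGTA, 0.1% CHAPS, 5% DMSO.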
POLH inh = qHTS for Inhibitors of Polymerase Eta. Potency, µM (top dose mostly 114 µM), for the others: at the top dose activity change, negative = inhibition, hits mostly inhibitors. recombinant Pol eta, fluorescent DNA replication assay. 390,000 tested, 1.2% active; further: potency means the concentration at half of the fitted maximal effect; on the % scale 0 is the no-effect control and ±100 the full control effect
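Pol eta (10 nM) was preincubated with compounds for 15 min at room temperature, after which fluorescent replication substrate (50 nM final) was added to start the reaction. Fluorescence was read kinetically at 0 and 10 min.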
Pol beta inh = qHTS Assay for Inhibitors of DNA Polymerase Beta | Pol beta primer extension/strand displacement, fluorescence kinetic | Potency, µM (titrated, usually from 114 µM), for the others: top-dose activity change, negative = inhibition, hits mostly inhibitors | 340,000 tested, 1.3% active | AID 485314, 2010; further: potency means the concentration at half of the fitted maximal effect; on the % scale 0 is the no-effect control and ±100 the full control effect
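Pol beta (10 nM) was preincubated with compound for 15 min at room temperature. The reaction was then started with 50 nM substrate and read immediately and after a further 10 min at room temperature.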
ALOX12 inh = Primary qHTS assay for inhibitors of human arachidonate 12S-lipoxygenase (ALOX12): Round 2; Polyunsaturated fatty acid lipoxygenase ALOX12 (Homo sapiens), P18054; purified 12hLO, xylenol orange hydroperoxide absorbance; Potency, µM (titrated, usually from 108 µM), for the others: at the highest dose activity change, negative = inhibition, usual class: inhibitors; 580,000 tested, 1.1% active; AID 1671190, 2021; further: potency means the concentration at half of the fitted maximal effect; on the % scale 0 is the no-effect control and ±100 the full control effect
Target sequence (P18054 whole entry, looked up): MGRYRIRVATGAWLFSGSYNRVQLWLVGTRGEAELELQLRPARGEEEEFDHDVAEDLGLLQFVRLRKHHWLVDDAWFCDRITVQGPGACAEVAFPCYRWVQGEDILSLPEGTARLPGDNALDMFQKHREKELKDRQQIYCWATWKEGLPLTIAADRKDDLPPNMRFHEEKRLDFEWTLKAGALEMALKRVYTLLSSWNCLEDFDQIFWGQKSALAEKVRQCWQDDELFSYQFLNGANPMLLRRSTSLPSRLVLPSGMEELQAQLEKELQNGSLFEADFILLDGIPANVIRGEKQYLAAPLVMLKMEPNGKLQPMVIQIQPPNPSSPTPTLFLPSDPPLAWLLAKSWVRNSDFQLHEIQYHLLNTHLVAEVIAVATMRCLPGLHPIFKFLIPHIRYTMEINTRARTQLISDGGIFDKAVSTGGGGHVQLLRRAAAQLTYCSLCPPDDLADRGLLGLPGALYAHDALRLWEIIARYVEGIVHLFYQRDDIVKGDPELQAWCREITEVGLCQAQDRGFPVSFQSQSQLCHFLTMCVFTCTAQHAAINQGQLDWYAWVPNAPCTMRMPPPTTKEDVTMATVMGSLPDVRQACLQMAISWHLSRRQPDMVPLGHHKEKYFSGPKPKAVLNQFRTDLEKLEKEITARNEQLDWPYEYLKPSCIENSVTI
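Purified human 12hLO (150 nM final) in 25 mM Hepes, 0.01% Triton X-100, pH 7.0 was preincubated 15 min at room temperature with compound. Then 40 uM arachidonic acid was added, 30 min. Hydroperoxide was read by Fe-XO absorbance ratio 573/405 nm.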
Pol kappa inh = qHTS for Inhibitors of Polymerase Kappa; DNA polymerase kappa (Homo sapiens), Q9UBT6; purified Pol kappa, fluorescent DNA synthesis assay, 10 min; 400,000 tested, 0.53% active; Potency, µM (top dose mostly 107 µM), for the others: at the highest dose activity, negative = inhibition, most hits filed as inhibitors; further: potency means the concentration at half of the fitted maximal effect; on the % scale 0 is the no-effect control and ±100 the full control effect
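Fluorescent qHTS in 1536-well format: enzyme (10 nM) and compound sat 15 min at room temperature before 50 nM substrate (final) was added. Signal taken at 0 and 10 min; no-enzyme buffer wells were negative controls.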
An asterisk follows results filed as active; ? = inconclusive; . = no result shown; [ ] = another dose, or the depositor's remark. Sampled rows, rich in hits. Any-hit rate of the full collection: about 2.9%. Unless noted, the call rests on the fitted dose curve; in most records, active means well fitted inhibition curve with a large enough effect; inconclusive means small, poorly fitted or top-dose-only effect, or another doubt; inactive means no such curve, though single readings can be large or run the other way.

SMILES	Pol iota inh	PI5P4K alpha inh	POLH inh	Pol beta inh	ALOX12 inh	Pol kappa inh
Cc1ccc(CCNC(=O)c2cc3cc4cc(C)ccc4nc3s2)cc1	29.7%	.	-10.4%	?	-28.2%	2.9%[60.1 µM]
COC(=O)c1cccc(NC(=S)N[C@@H]2C=C[C@@H](c3c(C)nn(-c4ccc(C(C)C)cc4)c3C)C2)c1	.	.	.	.	44.7µM*	.
O=c1[nH]n2c(=O)c3c([nH]c2c1N=Nc1cccc(Cl)c1)CCC3	20µM*	-57.7*	20µM*	8.91µM*	?	89.1µM*
CCOc1cc(/C=C2/C(=O)N(c3ccccc3)N=C2C)ccc1OC(=O)c1ccco1	1µM*	.	-18.6%	3.5%	-18.7%	-28.4%
CC(=O)Nc1nc(CC(C)C)cc(-c2ccco2)c1C#N	82.4%	.	-2.1%	29.2%	12.6µM*	10.6%
CCc1c(O)nc(SC2CC(=O)N(c3ccccc3)C2=O)[nH]c1=O (configuration not stated)	0.0%	-7.1	-9.5%	25.9%	10µM*	-21.5%
C=C(C)C(=O)Nc1cccc(C2=NOC3(C2)C[C@@H](C(N)=O)N(C(=O)c2ccc(Cl)cc2)C3)c1 (some centres not stated)	35.5µM*	?	4.47µM*	8.91µM*	.	35.5µM*
CCN(CC)C1=NC(C(F)(F)F)(C(F)(F)F)N=C(c2cccc(OC)c2)O1	.	.	.	.	14.6%	.
O=S(=O)(NCC(O)COCc1ccco1)c1cccs1 (configuration not stated)	22.4µM*	?	20µM*	22.4µM*	-2.7%	35.5µM*
Cc1ccc(/C=C2\SC(=S)N(c3cccnc3)C2=O)o1	?	1.1	-15.8%	3.4%	-22.0%	50.1µM*
O=C(O)c1ccc(CN2C(=O)c3cccc4c([N+](=O)[O-])ccc(c34)C2=O)cc1	?	-4.9	22.4µM*	?	.	-5.8%
CC1=C(c2ccccc2)[N+](=O)C2(CCCC2)N1[O-]	8.0%	.	3.5%	19.4%	0.0%	-7.4%
COc1cn(-c2ccccc2)nc1C(=O)OCC(=O)NC1CC1	.	.	.	.	11.4%	.
O=C1NN(c2ccc(F)cc2)C(=O)/C1=C/c1cccs1	70.9%	-11.4	13.3%	1.7%	?	-29.0%
COc1ccc(-c2csc3nc(C)n(-n4cccc4)c(=O)c23)cc1	7.4%	-5.3	-4.7%	-3.8%	?	-7.9%
COc1ccc(S(=O)(=O)Nc2ccccc2Cl)cc1NC(=O)c1cccc(-n2cccc2)c1	.	.	.	.	3.7%	.
CN(C)CCNC(=O)C(=O)Nc1cc2c3c(c1)CCN3C(=O)CC2	39.8µM*	-1.5	3.6%	30.9%	-6.3%	?
COc1cc(=O)n2c(c1C(=O)Nc1ccc(N(C)C)cc1)CCCC2	.	.	.	.	-11.9%	.
NC(=O)c1ccsc1NC(=O)c1ccc(N2CCCC2=O)cc1	?	-11.4	25.1µM*	31.6µM*	4.3%	?
C[C@@H]1COC(=O)[C@@H](NC(=O)OCC2c3ccccc3-c3ccccc32)C/C=C\C[C@@H](CC(=O)N(CCO)Cc2ccccc2)C(=O)N1	-1.8%	?	-1.6%	.	?	8.5%
NCC(=O)N1Cc2ccccc2CC2(CCN(CC3CCCC3)CC2)C1	.	.	.	.	-1.8%[6.33 µM]	.
N#CC1=C(S)N(c2ccccc2)C(c2ccc(-c3ccc(Cl)c(Cl)c3)o2)NC1=O (configuration not stated)	?	-8.0	-2.2%	?	17.8µM*	-0.1%
O=C(N/N=C/C(Br)=C/c1ccccc1)c1ccccc1F	102.5%	8.5	-1.6%	0.2%	18.7%	-21.0%
CCOC(=O)CNC(=O)N1CCCCCC1c1ccc(C)s1 (configuration not stated)	.	.	.	.	-28.2%	.
